# Results as given in publication PMC5540273 (PLoS ONE, 2017).
# How the values were obtained:
# Settings in all cases: concentration: 1 μM, replicates: in singlicate; n = 1
# [1] = tested on: T1, PYK2
# T1 construct: gene PTK2B
# [2] = tested on: QSK
# [3] = tested on: RAF1
# [4] = tested on: RET
# [5] = tested on: RIOK1
# [6] = tested on: RIOK2
# [7] = tested on: RIOK3
# [8] = tested on: RIPK1
# [9] = tested on: RIPK2
# [10] = tested on: RIPK4
# 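Also: KINOMEscan kinase panel screen.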
smiles,measurement,setting,value
CN1c2ccc(CNc3ccc(F)cc3)cc2-c2c(cnn2C)S1(=O)=O,%Inh,[1],0%
same,%Inh,[2],20%
same,%Inh,[3],0%
same,%Inh,[4],0%
same,%Inh,[5],18%
same,%Inh,[6],0%
same,%Inh,[7],14%
same,%Inh,[8],0%
same,%Inh,[9],2%
same,%Inh,[10],5%
CC(C)(C)n1cnc2c(N)ncnc21 [SKF-97359],%Inh,[1],0%
same,%Inh,[2],0%
same,%Inh,[3],15%
same,%Inh,[4],19%
same,%Inh,[5],2%
same,%Inh,[6],0%
same,%Inh,[7],0%
same,%Inh,[8],0%
same,%Inh,[9],0%
same,%Inh,[10],67%
NS(=O)(=O)c1cccc(-c2ccc3nccc(-c4cccc(S(N)(=O)=O)c4)c3c2)c1 [GW867253],%Inh,[1],12%
same,%Inh,[2],13%
same,%Inh,[3],0%
same,%Inh,[4],0%
same,%Inh,[5],0%
same,%Inh,[6],0%
same,%Inh,[7],0%
same,%Inh,[8],0%
same,%Inh,[9],3%
same,%Inh,[10],0%
Cc1cccc(Cn2ccn3c(=O)cc(N4CCOCC4)nc23)c1 [GSK2297542],%Inh,[1],12%
same,%Inh,[2],11%
same,%Inh,[3],7%
same,%Inh,[4],13%
same,%Inh,[5],26%
same,%Inh,[6],29%
same,%Inh,[7],10%
same,%Inh,[8],26%
same,%Inh,[9],11%
same,%Inh,[10],7%
CNc1ncnc2[nH]ncc12 [SKF-18355],%Inh,[1],0%
same,%Inh,[2],5%
same,%Inh,[3],23%
same,%Inh,[4],0%
same,%Inh,[5],0%
same,%Inh,[6],0%
same,%Inh,[7],0%
same,%Inh,[8],0%
same,%Inh,[9],0%
same,%Inh,[10],22%
